The panel holds about 83,000 compounds, 20% with a hit somewhere; the sample as a whole holds those more often.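 Plates (96-well) were seeded with cells, treated with compound at one concentration, and incubated for 48 hours before percent growth was determined.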 Values without a mark were called inactive. Active and inactive are the calls of the source. The calls were made as follows: active = growth percent below 10; inactive = the rest.

Test systems include HCT-15 colon; HT29 colon; SNB-75 CNS; SNB-19 CNS; U251 CNS; PC-3 prostate; SK-MEL-5 melanoma; UACC-62 melanoma; LOX IMVI melanoma; SK-MEL-28 melanoma.
What all share (experiment): NCI-60 one-dose screen, 48 h (100 = growth as untreated, 0 = no growth, -100 = all killed)
Conditions in all cases: 10 µM unless noted

`CC(C)(C)C(=O)/C=c1/[nH]c(=O)/c(=C/c2ccccc2O)s1`: the growth was 33.8% in the assay with HCT-15 colon; 72.2% in the assay on HT29 colon; 66.5% in the assay with SNB-75 CNS; 66.5% in the assay on SNB-19 CNS; 27.8% with U251 CNS; 53.4% with PC-3 prostate. The growth in the assay on SK-MEL-5 melanoma is 42%; in the assay with UACC-62 melanoma, 58.3%; in the assay with LOX IMVI melanoma it was 40%; in the assay with SK-MEL-28 melanoma, 69.6%.
For `COc1cc2c(cc1OCCCCC(=O)Nc1ccc(-c3nc4ccccc4s3)cc1)N=C[C@@H]1CCCN1C2=O`, the growth was 10.6% in the assay with HCT-15 colon; -9.12% (active) in the assay with HT29 colon; -67.7% (active) with SNB-75 CNS; 14.1% in the assay on SNB-19 CNS; 7.5% (active) with U251 CNS; -4.92% (active) with PC-3 prostate. Further, the growth was -99.3% (active) in the assay on SK-MEL-5 melanoma, -70.9% (active) in the assay on UACC-62 melanoma, 1.99% (active) with LOX IMVI melanoma and -44% (active) in the assay with SK-MEL-28 melanoma.
`Cc1ccc2nc(-c3ccc(-n4on4-c4ccc(/C=C/c5ccc(-n6on6-c6ccc(-c7nc8ccc(C)cc8s7)cc6)cc5S(=O)(=O)O)c(S(=O)(=O)O)c4)cc3)sc2c1`: the growth was 109% with HCT-15 colon; 113% with HT29 colon; 107% in the assay with SNB-75 CNS; 117% in the assay on SNB-19 CNS; 115% in the assay on U251 CNS; 98% in the assay with PC-3 prostate. For the same compound, the growth is 107% in the assay with SK-MEL-5 melanoma, 105% with UACC-62 melanoma, 97% with LOX IMVI melanoma and 107% with SK-MEL-28 melanoma.
Regarding `COc1ccc2c(c1)C(=O)/C(=C/c1ccc(OCC(=O)c3ccc(Cl)cc3)cc1)O2`, the growth in the assay on HCT-15 colon is 98.8%; in the assay on HT29 colon it was 100%; in the assay on SNB-75 CNS, -0.258% (active); with SNB-19 CNS it was 101%; in the assay with U251 CNS, 80.9%; in the assay with PC-3 prostate, 50.9%. Also, the growth in the assay on SK-MEL-5 melanoma is 131%; in the assay with UACC-62 melanoma, 72.2%; with LOX IMVI melanoma, 40.1%; in the assay on SK-MEL-28 melanoma, 104%.
Regarding `Cc1cccc(Cc2cnc(NC(=O)CCc3ccc(C)o3)s2)c1`, the growth was 7.47% (active) with HCT-15 colon; 0.165% (active) in the assay with HT29 colon; 23.9% with SNB-75 CNS; 23.1% in the assay with SNB-19 CNS; 21.9% in the assay with PC-3 prostate; -11.7% (active) in the assay with SK-MEL-5 melanoma. Moreover, the growth in the assay on UACC-62 melanoma was 21.6%; in the assay on LOX IMVI melanoma it was 29.9%; in the assay with SK-MEL-28 melanoma, 61%.
Consider `O=c1c2ccccc2sc2c(NCCCNCCO)nc3ccccc3c12`, for which the growth in the assay with HCT-15 colon is 13.7%; with HT29 colon, -47.3% (active); in the assay with SNB-75 CNS it was 35.3%; with SNB-19 CNS it was 63.7%; in the assay with PC-3 prostate it was 22.1%; in the assay on SK-MEL-5 melanoma, -64.7% (active). The growth is -17.8% (active) in the assay with UACC-62 melanoma, -87.4% (active) in the assay on LOX IMVI melanoma and -18.1% (active) with SK-MEL-28 melanoma.
`NC(CSC(c1ccccc1)(c1ccccc1)c1ccc(F)cc1)C(=O)O` (stereo not given): the growth with HCT-15 colon is 35.3%; in the assay with HT29 colon it was 4.36% (active); in the assay on SNB-75 CNS it was -0.679% (active); in the assay with SNB-19 CNS it was 35.3%; in the assay on PC-3 prostate it was 15.8%; in the assay with SK-MEL-5 melanoma it was 15.2%. Further, the values for the growth with UACC-62 melanoma, with LOX IMVI melanoma and in the assay on SK-MEL-28 melanoma were 35.5%, 46.4% and 58.8%, respectively.
Consider `NS(=O)(=O)c1ccc(Nc2nc(O)c(/C=C3\C=Nc4ccccc43)s2)cc1`, for which the growth was 107% in the assay on HCT-15 colon; 114% in the assay on HT29 colon; 93.7% in the assay on SNB-75 CNS; 91.6% in the assay on SNB-19 CNS; 92.1% in the assay on PC-3 prostate; 101% with SK-MEL-5 melanoma. Further, the results for the growth in the assay on UACC-62 melanoma, in the assay on LOX IMVI melanoma and with SK-MEL-28 melanoma were 82.6%, 97.3% and 110%, respectively.
On to `COCCNC(C(=O)c1ccccc1)c1ccccc1` (stereo not given), for which the growth in the assay with HCT-15 colon is 99.6%; in the assay with HT29 colon it was 107%; in the assay on SNB-75 CNS it was 88.2%; with SNB-19 CNS, 97%; with PC-3 prostate it was 92.7%; in the assay on SK-MEL-5 melanoma it was 96.6%. The growth with UACC-62 melanoma was 97.9%; in the assay with LOX IMVI melanoma it was 103%; with SK-MEL-28 melanoma, 105%.
Regarding `O=C(COc1ccc(Cl)cc1)N1CCN(Cc2ccc3c(c2)OCO3)CC1`, the growth with HCT-15 colon was 96.8%; in the assay with HT29 colon, 112%; in the assay on SNB-75 CNS, 102%; in the assay on SNB-19 CNS, 95.6%; in the assay on PC-3 prostate it was 90.3%; with SK-MEL-5 melanoma it was 97.7%. The growth in the assay with UACC-62 melanoma is 81.8%; in the assay on LOX IMVI melanoma, 89.5%; with SK-MEL-28 melanoma, 116%.
For the compound `COc1ccc(-c2nn(-c3cccc(Cl)c3)cc2-c2cc(-c3ccc(Br)cc3)[nH]c(=O)c2C#N)cc1`, the growth is 71.1% in the assay on HCT-15 colon; 108% in the assay with HT29 colon; -37.1% (active) with SNB-75 CNS; 90.6% in the assay on SNB-19 CNS; 86% in the assay with PC-3 prostate; 91% in the assay on SK-MEL-5 melanoma. The growth with UACC-62 melanoma was 88%; in the assay with LOX IMVI melanoma, 69.6%; in the assay on SK-MEL-28 melanoma it was 99.6%.
As to `C=C(C)[C@@H]1C/C=C(\COC(=O)[C@H](OC(C)=O)C(NC(=O)c2ccccc2)c2ccccc2)CC[C@H]2O[C@]2(C)CC/C=C(\C)CC1` (stereo not given in full), the growth was 89% [5 µM] with HCT-15 colon; 62.8% [5 µM] in the assay with HT29 colon; 57.5% [5 µM] in the assay with SNB-75 CNS; 80.2% [5 µM] with SNB-19 CNS; 32.1% [5 µM] in the assay with PC-3 prostate; 71.4% [5 µM] in the assay with SK-MEL-5 melanoma. In addition, the growth in the assay with UACC-62 melanoma is 62.3% [5 µM]; in the assay on LOX IMVI melanoma it was 72.9% [5 µM]; in the assay on SK-MEL-28 melanoma, 77.1% [5 µM].
With `O=[N+]([O-])c1ccccc1NC1c2ccccc2Oc2ccccc21`, the growth is 37% in the assay with HCT-15 colon; 11% in the assay with HT29 colon; 69.5% with SNB-75 CNS; 68.7% in the assay on SNB-19 CNS; 56.1% with PC-3 prostate; 46% in the assay with SK-MEL-5 melanoma. Further, the growth is 48.7% with UACC-62 melanoma, 65.1% with LOX IMVI melanoma and 69.3% in the assay with SK-MEL-28 melanoma.
Consider `CC(=O)N1N=C(CCC(=O)c2nc3ccc([N+](=O)[O-])cc3[nH]2)OC1c1ccc(O)cc1` (stereo not given), for which the growth in the assay with HCT-15 colon was 97.1%; with HT29 colon it was 76.5%; with SNB-75 CNS, 97.9%; in the assay on SNB-19 CNS, 107%; in the assay on PC-3 prostate it was 101%; with SK-MEL-5 melanoma, 112%. Moreover, the growth in the assay on UACC-62 melanoma is 105%; in the assay on LOX IMVI melanoma, 94.8%; with SK-MEL-28 melanoma it was 115%.
